Test results from the supplement of paper PMC11172423.

Assays:
[1] = system: Falciformispora senegalensis CBS197.79; assay: growth relative to untreated control; higher = less inhibition, active = 20 or less
How it was run: (§1)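 Growth was expressed as metabolic activity relative to the untreated growth control, with both corrected using a blank of medium plus dye. Hyphal fragments of M. mycetomatis MM55 or F. senegalensis CBS197.79 were suspended to 68–72% transmission at 660 nm in colourless RPMI 1640 containing L-glutamine and MOPS. In 96-well plates they were exposed to compound at 100 or 25 µM for 7 days at 37 °C, and viability was read with MTS (2 h, 490 nm) or resazurin (600 nm).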

[2] = system: Madurella mycetomatis MM55; assay: as above
How it was run: as §1

Measured: growth

COc1ccc2nc3cc(Cl)ccc3c(Nc3cc(CN4CCCC4)c(O)c(CN4CCCC4)c3)c2n1
inactive: [1]; 25 µM 107% | [2]; 25 µM 76.3% | [2]; 100 µM 40%
active: [1]; 100 µM 15%

C[C@@H]1CCCN1CCc1cc2cc(-c3ccc(C#N)cc3)ccc2o1
active: [1]; 100 µM 17.8% | [2]; 100 µM 4.57%
inactive: [1]; 25 µM 98.4% | [2]; 25 µM 71.7%

Cc1cccc(Nc2nccc(-c3cccc(C#N)c3)n2)c1
inactive: [1]; 25 µM 80.6% | [1]; 100 µM 89.8% | [2]; 25 µM 84.1% | [2]; 100 µM 49.1%

CCN(CC)Cc1ccccc1CNc1ccnc2ccsc12
active: [2]; 100 µM 5.38%
inactive: [1]; 25 µM 103% | [1]; 100 µM 28.1% | [2]; 25 µM 75.4%

CC[C@H](C)[C@H]1O[C@]2(CC[C@@H]1C)C[C@@H]1C[C@@H](C/C=C(\C)[C@@H](O[C@H]3C[C@H](OC)[C@@H](O[C@H]4C[C@H](OC)[C@@H](O)[C@H](C)O4)[C@H](C)O3)[C@@H](C)/C=C/C=C3\CO[C@@H]4[C@H](O)C(C)=C[C@@H](C(=O)O1)[C@]34O)O2 [listing 1 of 2 here]
inactive: [1]; 25 µM 93.9% | [1]; 100 µM 106% | [2]; 25 µM 73.2% | [2]; 100 µM 83.5%

O=C(c1ccc(Nc2nccc(-c3cc(Cl)cc(C(F)(F)F)c3)n2)cc1)N1CC(O)C1
inactive: [1]; 25 µM 88.9% | [1]; 100 µM 93.2% | [2]; 25 µM 110% | [2]; 100 µM 85.6%

Cc1onc(-c2ccccc2)c1-c1ccc(S(N)(=O)=O)cc1
inactive: [1]; 25 µM 97% | [1]; 100 µM 105% | [2]; 25 µM 117% | [2]; 100 µM 91.1%

c1cc(N2CCC(CN3CCOCC3)CC2)c2sccc2n1
inactive: [1]; 25 µM 79% | [1]; 100 µM 32.1% | [2]; 25 µM 90.4% | [2]; 100 µM 31.4%

CC(C)CC(NC(=O)N1CCOCC1)C(=O)NC(/C=C/S(=O)(=O)c1ccccc1)CCc1ccccc1 (stereo not given)
inactive: [1]; 25 µM 90.8% | [1]; 100 µM 93.9% | [2]; 25 µM 86.4% | [2]; 100 µM 96.5%

N#Cc1ccc(C/C(=N/NC(=O)Nc2ccc(OC(F)(F)F)cc2)c2cccc(C(F)(F)F)c2)cc1
inactive: [1]; 25 µM 97% | [1]; 100 µM 96.1% | [2]; 25 µM 98.2% | [2]; 100 µM 91.3%

Cc1ccc(-c2noc(-c3ccccc3)n2)cc1
inactive: [1]; 25 µM 90.2% | [1]; 100 µM 86.5% | [2]; 25 µM 43.1% | [2]; 100 µM 90.5%

CCN1CCN(Cc2ccc(-c3cc4c(N[C@H](C)c5ccccc5)[nH]cnc-4n3)cc2)CC1
inactive: [1]; 25 µM 78.1% | [1]; 100 µM 49.3% | [2]; 25 µM 97.8% | [2]; 100 µM 46.8%

CC(C)(C)NC(=O)[C@@H]1CN(Cc2cccnc2)CCN1C[C@@H](O)C[C@@H](Cc1ccccc1)C(=O)N[C@H]1c2ccccc2C[C@H]1O
inactive: [1]; 25 µM 105% | [1]; 100 µM 103% | [2]; 25 µM 113% | [2]; 100 µM 90.8%

CC[C@H](C)[C@H]1O[C@]2(CC[C@@H]1C)C[C@@H]1C[C@@H](C/C=C(\C)[C@@H](O[C@H]3C[C@H](OC)[C@@H](O[C@H]4C[C@H](OC)[C@@H](O)[C@H](C)O4)[C@H](C)O3)[C@@H](C)/C=C/C=C3\CO[C@@H]4[C@H](O)C(C)=C[C@@H](C(=O)O1)[C@]34O)O2 [listing 2 of 2 here]
inactive: [1]; 25 µM 90.2% | [1]; 100 µM 91.2% | [2]; 25 µM 95.8% | [2]; 100 µM 112%

COc1ccc2c(c1)c(CC(=O)O)c(C)n2C(=O)c1ccc(Cl)cc1
inactive: [1]; 25 µM 111% | [1]; 100 µM 104% | [2]; 25 µM 79.7% | [2]; 100 µM 80.8%

Cc1cccc(C=NNc2cc(N3CCOCC3)nc(OCCc3ccccn3)n2)c1
inactive: [1]; 25 µM 82.1% | [1]; 100 µM 101% | [2]; 25 µM 45.9%
active: [2]; 100 µM 10.4%

CC(C)(C)NCc1ccc(Nc2ccnc3cc(Cl)ccc23)cc1O
active: [1]; 100 µM 17.1% | [2]; 100 µM 3.73%
inactive: [1]; 25 µM 95.8% | [2]; 25 µM 79.1%

CC(C)C[C@H](NC(=O)[C@H](Cc1ccccc1)NC(=O)c1cnccn1)B(O)O
inactive: [1]; 25 µM 103% | [1]; 100 µM 93.7% | [2]; 25 µM 113% | [2]; 100 µM 85.1%

COc1ccc(CCN(Cc2cccs2)C(=O)c2cc3sccc3n2C)cc1OC
active: [2]; 25 µM 5.66%
inactive: [1]; 25 µM 97.9% | [1]; 100 µM 113% | [2]; 100 µM 31.3%

C[C@H]1c2cccc(O)c2C(=O)C2=C(O)[C@]3(O)C(O)=C(C(N)=O)C(=O)[C@@H](N(C)C)[C@@H]3[C@@H](O)[C@@H]21
inactive: [1]; 25 µM 108% | [1]; 100 µM 108% | [2]; 25 µM 63.1% | [2]; 100 µM 91.7%
